Measured values from the antibiotic and cytotoxicity screens of Wong et al. (2023).
Screen size: about 39,000 compounds; about 1,500 (3.8%) were called active. The list comes from a sample in which actives are over-represented; it also holds similar structures and randomly drawn compounds.

Each molecule was assayed on HSkMC (human skeletal muscle cells) (assay: cytotoxicity call (relative viability < 0.9)). Conditions: 10 µM.
For C[C@H]1CN([C@@H](C)CO)C(=O)c2cc(NS(=O)(=O)c3ccccc3)ccc2O[C@@H]1CN(C)Cc1ccc(Oc2ccccc2)cc1, the cytotoxicity call was “inactive”.
In the case of C[C@@H]1CN([C@@H](C)CO)C(=O)c2cc(NC(=O)Cc3ccccc3)ccc2O[C@@H]1CN(C)C(=O)Nc1ccc(C(F)(F)F)cc1, the cytotoxicity call was “inactive”.
With C[C@@H]1CCCCO[C@H](CN(C)C(=O)Nc2ccc3c(c2)OCO3)[C@H](C)CN([C@@H](C)CO)C(=O)c2cc(NS(=O)(=O)c3ccc(F)cc3)ccc2O1 the cytotoxicity call was “inactive”.
In the case of C[C@H](CO)N1C[C@H](C)[C@@H](CN(C)Cc2ccc(-c3ccccc3)cc2)Oc2ccc(NS(=O)(=O)c3ccc(Cl)cc3)cc2CC1=O, the cytotoxicity call was “inactive”.
Cc1ccccc1S(=O)(=O)N1C[C@H](O)COC[C@H]2O[C@@H](CC(=O)NCc3ccccc3Cl)CC[C@@H]21 was tested, and the cytotoxicity call was “inactive”.
NC(=O)NCC#Cc1ccc2c(c1)[C@]1(C(=O)N2)[C@H](C(=O)O)[C@H]2C(=O)O[C@H](c3ccccc3)[C@H](c3ccccc3)N2[C@@H]1c1ccc(OCCO)cc1 was tested, and the cytotoxicity call was “inactive”.
With C[C@H]1CN([C@@H](C)CO)C(=O)Cc2cc(NC(=O)Nc3ccc(C(F)(F)F)cc3)ccc2O[C@H]1CN(C)Cc1ccc2c(c1)OCO2 the cytotoxicity call was “active”.
With C[C@H](CO)N1C[C@H](C)[C@@H](CN(C)Cc2ccc(Cl)c(Cl)c2)Oc2c(NC(=O)Nc3ccc4c(c3)OCO4)cccc2C1=O the cytotoxicity call was “active”.
In the case of Cc1ccc(S(=O)(=O)N(C)C[C@H]2Oc3c(NC(=O)Nc4ccc(C(F)(F)F)cc4)cccc3C(=O)N([C@H](C)CO)C[C@H]2C)cc1, the cytotoxicity call was “active”.
With C[C@@H]1CN([C@H](C)CO)C(=O)Cc2cc(NS(C)(=O)=O)ccc2O[C@@H]1CN(C)Cc1ccc(C(F)(F)F)cc1 the cytotoxicity call was “inactive”.
CC(C)NC(=O)Nc1ccc2c(c1)CC(=O)N([C@@H](C)CO)C[C@@H](C)[C@@H](CN(C)Cc1ccc(Oc3ccccc3)cc1)O2 was tested, and the cytotoxicity call was “inactive”.
For C[C@@H]1CN([C@@H](C)CO)C(=O)c2cc(C#CC3(O)CCCC3)cnc2O[C@@H]1CN(C)C(=O)Cc1ccccc1, the cytotoxicity call was “inactive”.
With C[C@@H]1CCCCO[C@H](CN(C)Cc2ccc(C(F)(F)F)cc2)[C@@H](C)CN([C@@H](C)CO)C(=O)c2cc(NC(=O)Nc3ccccc3)ccc2O1 the cytotoxicity call was “inactive”.
In the case of C[C@H]1CN([C@@H](C)CO)C(=O)Cc2cc(NC(=O)Cc3cn(C)c4ccccc34)ccc2O[C@H]1CN(C)Cc1ccc(C(F)(F)F)cc1, the cytotoxicity call was “inactive”.
With O=C(CCCCCNC(=O)OCc1ccc(CO[C@@H]2C[C@H](c3ccc(C(F)(F)F)cc3)C=C(C(=O)N3CCN(Cc4ccc5c(c4)OCO5)CC3)O2)cc1)NO the cytotoxicity call was “inactive”.
For C[C@H](CO)N1C[C@H](C)[C@H](CN(C)S(=O)(=O)c2ccccc2)Oc2ccc(NS(=O)(=O)c3cn(C)cn3)cc2C1=O, the cytotoxicity call was “inactive”.
In the case of CN1CCN(C(=O)C[C@H]2C=C[C@@H](NC(=O)Cc3ccccn3)[C@H](CO)O2)CC1, the cytotoxicity call was “inactive”.
For C[C@H]1CCCCO[C@@H](CN(C)C(=O)Nc2ccc(C(F)(F)F)cc2)[C@@H](C)CN([C@@H](C)CO)C(=O)c2cc(NS(C)(=O)=O)ccc2O1, the cytotoxicity call was “inactive”.
For C[C@H](CO)N1C[C@H](C)[C@@H](CN(C)Cc2ccc(C(F)(F)F)cc2)Oc2ccc(NC(=O)Nc3ccc(C(F)(F)F)cc3)cc2C1=O, the cytotoxicity call was “inactive”.
COc1ccc(S(=O)(=O)Nc2ccc3c(c2)C(=O)N([C@H](C)CO)C[C@H](C)[C@H](CN(C)C(=O)c2ccccc2)OCCCC[C@@H](C)O3)cc1 was tested, and the cytotoxicity call was “inactive”.
In the case of CO[C@@H]1CN(C)C(=O)c2cc(NS(=O)(=O)CC(F)(F)F)ccc2OC[C@H](C)N(C(=O)NC(C)C)C[C@H]1C, the cytotoxicity call was “inactive”.
With C[C@H]1CCCCO[C@@H](CN(C)Cc2ccc3c(c2)OCO3)[C@@H](C)CN([C@@H](C)CO)C(=O)c2cc(NC(=O)Nc3cccc4ccccc34)ccc2O1 the cytotoxicity call was “active”.
With C[C@@H]1CN([C@H](C)CO)C(=O)c2cccc(NS(=O)(=O)c3ccc(Cl)cc3)c2O[C@H]1CN(C)Cc1ccc(-c2ccccc2)cc1 the cytotoxicity call was “inactive”.
O=C(NCc1ccccc1)[C@@]1(CCS(=O)(=O)c2ccccc2)COC(c2ccc(OCCCO)cc2)=N1 was tested, and the cytotoxicity call was “inactive”.
CS(=O)(=O)Cc1nc2ccccc2oc1=O was tested, and the cytotoxicity call was “inactive”.
Cc1noc(C)c1NC(=O)N(C)C[C@H]1OCCCC[C@@H](C)Oc2ccc(NS(=O)(=O)c3ccc(F)cc3)cc2C(=O)N([C@@H](C)CO)C[C@@H]1C was tested, and the cytotoxicity call was “inactive”.
CN1CCC(OC(c2ccccc2)c2ccccc2)CC1.Cl was tested, and the cytotoxicity call was “inactive”.
C[C@@H]1CN([C@@H](C)CO)C(=O)c2cccc(NC(=O)Nc3ccc(C(F)(F)F)cc3)c2O[C@@H]1CN(C)C(=O)Nc1cccc2ccccc12 was tested, and the cytotoxicity call was “active”.
With CO[C@@H]1[C@@H](O)[C@H](O)[C@H](O)[C@H](O)[C@@H]1O the cytotoxicity call was “inactive”.
C[C@@H]1CN([C@H](C)CO)C(=O)c2cccc(NC(=O)c3nc4ccccc4s3)c2O[C@@H]1CN(C)C(=O)Nc1cccc2ccccc12 was tested, and the cytotoxicity call was “inactive”.
For CC(C)NC(=O)Nc1ccc2c(c1)CC(=O)N([C@@H](C)CO)C[C@@H](C)[C@@H](CN(C)Cc1ccc3c(c1)OCO3)O2, the cytotoxicity call was “inactive”.
In the case of COc1ccc(CN(C)C[C@@H]2OCCCC[C@@H](C)Oc3ccc(NS(=O)(=O)c4ccc(F)cc4)cc3C(=O)N([C@H](C)CO)C[C@@H]2C)cc1, the cytotoxicity call was “inactive”.
For COc1ccc(S(=O)(=O)Nc2ccc3c(c2)C(=O)N([C@@H](C)CO)C[C@H](C)[C@H](CN(C)S(=O)(=O)c2ccccc2)O3)cc1, the cytotoxicity call was “inactive”.
In the case of COc1ccccc1C#Cc1ccc2c(c1)O[C@H](CN(C)Cc1cncnc1)[C@H](C)CN([C@H](C)CO)S2(=O)=O, the cytotoxicity call was “inactive”.
For Cc1ccc(S(=O)(=O)N(C)C[C@@H]2Oc3c(NC(=O)C4CCOCC4)cccc3C(=O)N([C@H](C)CO)C[C@H]2C)cc1, the cytotoxicity call was “inactive”.
For C[C@H]1CN([C@@H](C)CO)C(=O)c2cccc(NC(=O)Nc3ccc(C(F)(F)F)cc3)c2O[C@H]1CN(C)Cc1ccc(Cl)c(Cl)c1, the cytotoxicity call was “active”.
With CO[C@H]1/C=C/C[C@H](C)[C@@H](C)S(=O)(=O)NC(=O)c2ccc3c(c2)N(C[C@@H]2CC[C@H]21)C[C@@]1(CCCc2cc(Cl)ccc21)CO3 the cytotoxicity call was “active”.
